FBW7 activator = FBW7 E3 ligase activators, primary screen, biochemical, AlphaScreen, human; AlphaScreen FBW7–phospho-cyclin E peptide binding, activator screen; normalized activity (activation), % at 26.1 µM; hit rate 0.13% among 650,000; F-box/WD repeat-containing protein 7 (Homo sapiens), Q969H0; in the data active = normalized activity above about 1.9%;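 note: purified mutant Fbw7 with reduced substrate affinity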
MITF inh = MITF inhibitors, primary screen, biochemical, AlphaScreen, human; Microphthalmia-associated transcription factor (Homo sapiens), O75030; AlphaScreen MITF homodimerization, bead proximity signal; inhibition, % at 2.6 µM; hit rate 0.91% among 650,000; in the data active = inhibition above about 50%
Target sequence (O75030 whole entry, looked up): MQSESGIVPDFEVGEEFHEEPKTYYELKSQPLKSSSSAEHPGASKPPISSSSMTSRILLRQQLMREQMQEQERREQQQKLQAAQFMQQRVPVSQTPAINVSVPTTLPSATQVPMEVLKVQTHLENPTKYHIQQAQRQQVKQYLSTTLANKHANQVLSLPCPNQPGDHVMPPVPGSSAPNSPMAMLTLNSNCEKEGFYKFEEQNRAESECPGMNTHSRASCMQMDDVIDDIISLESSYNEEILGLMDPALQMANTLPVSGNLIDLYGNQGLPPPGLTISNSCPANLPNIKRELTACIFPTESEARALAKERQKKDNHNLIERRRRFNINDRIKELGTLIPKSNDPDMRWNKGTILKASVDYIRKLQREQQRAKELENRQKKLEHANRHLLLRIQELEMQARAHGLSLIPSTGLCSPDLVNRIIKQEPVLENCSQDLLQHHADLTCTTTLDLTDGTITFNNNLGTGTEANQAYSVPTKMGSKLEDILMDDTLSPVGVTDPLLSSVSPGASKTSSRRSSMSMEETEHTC
TEAD-YAP block = TEAD-YAP interaction inhibition, primary screen, TEAD-YAP interaction inhibitor project, luminescence, HEK-TIYL cells; hit rate 1.4% among 640,000; TEAD-Gal4/YAP UAS-luciferase luminescence; AID 1259422, 2018; inhibition, % at 9.12 µM; in the data active = inhibition above about 32%
GPR151 activ = activators of human GPR151, primary screen, cell-based, PathHunter beta-arrestin, luminescence. hit rate 1% among 650,000. AID 1508602, 2020. activation, % at 11.2 µM. G-protein coupled receptor 151 (Homo sapiens), Q8TDV0. PathHunter beta-arrestin GPR151 cells; in the data active = activation above about 4.9%
Numbers stand for hits; – = inactive. Rows were chosen to be rich in hits. Some 3.5% of all compounds tested hit in one or more screens of this group.

SMILES	FBW7 activator	MITF inh	TEAD-YAP block	GPR151 activ
CC(=O)Oc1ccc2cc(NC(=O)c3ccc(C)cc3)c(=O)oc2c1	–	–	52	–
COc1ccc(CN2CCN(Cc3ccccc3[N+](=O)[O-])CC2)c(OC)c1OC	–	–	–	–
Oc1cccc(-c2nc3ccccc3s2)c1	–	–	92.1	–
Nc1c(C(=O)NCc2ccccc2)nnn1Cc1cccc(F)c1	–	–	–	–
C=CCc1cc(C)ccc1OCC(O)Cn1c(C)nc2ccccc21 (stereo not given)	–	–	47.3	–
C=CCOc1ccccc1CN[C@@H]1C[C@@H](C(=O)NC)N(CC(C)C)C1	–	–	–	–
CCOC(=O)C1=C(C)NC2=C(C(=O)CC(c3ccccc3)C2)C1c1ccsc1 (stereo not given)	–	–	43.8	–
COc1ccccc1C(=O)Nc1ccc2nc(SCC(=O)NCc3ccccc3)sc2c1	–	–	52	–
FC(F)(F)c1cccc(CNc2ncnc3nc(Nc4ccc(-n5ccnc5)cc4)[nH]c23)c1	–	–	–	–
O=C(N/N=C/c1ccc(O)cc1O)c1ccc[n+]([O-])c1	–	73	–	–
CCc1nnc2ccc(N3CCN(S(=O)(=O)c4ccc(OC)cc4OC)CC3)nn12	–	–	–	–
COc1cccc(N=C/C(C(=O)C(F)(F)F)=C(\O)c2cccs2)c1	–	–	82	–
COc1ccc(OC)c(NC(=O)CN2C(=O)CC(c3ccco3)Sc3ccccc32)c1 (stereo not given)	–	–	–	–
O=C(Nc1ccc(-c2cn[nH]c2)cc1OCCN1CCCC1)C1COc2ccccc2O1 (stereo not given)	–	–	–	–
CCOCCCNC(=O)/C(C#N)=C/c1cc(OC)c(O)c([N+](=O)[O-])c1	–	–	48	–
CCOC(=O)c1ccc(NC(=O)CC2C(=O)N(c3ccc(OC)cc3)C(=S)N2CCc2ccc(OC)c(OC)c2)cc1 (stereo not given)	–	–	–	–
Cc1ccc(NC(=O)c2scc3c2CCCC3)cc1	–	–	–	–
Cc1ccccc1/C=N/NC(=O)c1ccccc1	–	–	–	–
COc1cc([N+](=O)[O-])cc(/C=N/NC(=O)c2ccccc2[N+](=O)[O-])c1O	–	65	–	–
O=C(N/N=C/c1ccc(Br)cc1)C1COc2ccccc2O1 (stereo not given)	–	–	37	–
O=C(O)CC1NC(=S)NC1=O (stereo not given)	–	–	–	–
COc1ccc([N+](=O)[O-])cc1/C=N/N(CCO)C1=NS(=O)(=O)c2ccccc21	–	–	–	–
Cc1nc2sccn2c1-c1csc(Nc2ccc(N(C)C)cc2)n1	–	–	55	–
C[N+](C)(C)CCCNC(=O)/C=N\O	–	–	–	–
COc1cc(C2CC(c3c(O)cc(C)oc3=O)=Nc3ccccc3S2)cc(OC)c1O (stereo not given)	–	–	44	–
SMILES	FBW7 activator	MITF inh	TEAD-YAP block	GPR151 activ
Cc1nc2cc(-c3ccccc3)nn2c(N)c1-c1ccccc1	–	–	37	–
CC(C)Nc1ncnc2c1c(-c1ccccc1)cn2-c1ccccc1	–	–	–	–
COC(=O)c1ccc(NC(=O)CN2CCN(C(=O)c3ccco3)CC2)cc1	–	–	–	–
CCN(CC)C(=O)c1sc2ncnc(N3CCN(c4ccccc4)CC3)c2c1C	2.0	–	–	–
C=CCOc1ccc2c(C)cc(=O)oc2c1C(=O)CC	–	–	–	–
COc1ccc(C(=O)NC(=S)N2CCSCC2)cc1	–	–	–	–
O=C(COc1ccc(Cl)cc1Br)Nc1nccs1	–	–	88.7	–
CC(C)OC(=O)c1c(-c2ccc(Br)cc2)csc1NC(=O)/C=C/C(=O)O	–	–	36.0	–
COc1ccc(-n2ncc3c(NC(C)(C)C)ncnc32)cc1	–	–	36.1	–
COc1ccccc1NC(=O)N1CCC(Oc2ccc(-c3ccc(N(C)C)nc3)cc2)CC1	–	–	35.0	–
COc1ccc(CC(=O)Nc2cccc(-c3nc4ncccc4o3)c2)cc1OC	–	–	71	–
O=C(NCc1ccco1)c1ccc(N2CC3CC(C2)c2cccc(=O)n2C3)c(NC(=O)c2ccncc2)c1 (stereo not given)	–	–	45.2	–
CCCNC(=O)c1ccc2c(c1)NC(=O)c1ccccc1S2	–	–	–	–
COCCCNC(=O)Cn1ncc2c3ccccc3n(Cc3cccc(Cl)c3)c2c1=O	–	–	–	–
COc1ccc(Cl)cc1N1CC(O)=C(c2nc3ccccc3[nH]2)C1=N	–	–	–	–
CCN(CC)c1nc(NCc2nc3ccccc3[nH]2)nc(N2CCN(c3ccccn3)CC2)n1	–	–	34	–
Cc1[nH]c2ccccc2c1CCNC(=O)/C(=C/c1ccccc1)NC(=O)c1ccccc1Cl	–	–	–	–
c1cncc(CNc2nc(NCc3nc4ccccc4[nH]3)c3ncn(-c4ccsc4)c3n2)c1	–	–	86	–
COC(=O)c1ccc(CSc2nn3c(SCc4ccc(C(=O)OC)cc4)nnc3s2)cc1	–	–	–	–
COCCCNC(=O)c1ccc2c(c1)N=C(C)c1ccccc1S2	–	–	63	–
CN(C)c1cc(Nc2ccc(Br)cc2)c([N+](=O)[O-])c2nonc12	–	–	–	–
COc1cc(C)c2c(c1)oc(=O)c1ccccc12	2.2	–	–	–
OC1CCC(Nc2nc(NC3CCN(Cc4ccccc4)CC3)c3ncn(-c4ccccc4)c3n2)CC1 (stereo not given)	–	–	42.1	–
CCOc1cc(C=C2C(=O)NC(=O)NC2=O)ccc1OC(C)C(=O)O (stereo not given)	–	–	–	–
CCS(=O)(=O)N1CCN(Cc2cc(Br)ccc2O)CC1	–	54	–	–
SMILES	FBW7 activator	MITF inh	TEAD-YAP block	GPR151 activ
CCN(CC)CC/C=C/C1(O)c2ccccc2-c2ccccc21	–	–	–	–
CCC(C)C(=O)N1CCCC(c2nc(-c3cccc(OC)c3)no2)C1 (stereo not given)	–	–	61	–
O=c1[nH]c2ccccc2c(O)c1O	–	–	38.4	–
COc1ccc(CCNC(=O)c2cnc(N3CCN(c4ccccn4)CC3)s2)cc1	–	–	–	–
CN(C)S(=O)(=O)Nc1ccc(N2CCC(NCCc3ccncc3)CC2)cc1	–	–	–	–
COC(=O)c1ccc(N2CCCC2)c(NS(=O)(=O)c2ccc(C)cc2)c1	–	–	41	–
O=C(CCC(=O)OCC(=O)c1ccc(Cl)c([N+](=O)[O-])c1)Nc1ccc(F)cc1	–	–	–	–

Screening results (PubChem)
